From PubChem BioAssay (NCI) come the findings set out here.

The panel holds about 83,000 compounds, 20% with a hit somewhere; the sample as a whole holds those more often.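 96-well plates, one dose, 48 hours. Percent growth reported; active if below 10.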 A number with no mark means an inactive call. Active and inactive are the calls of the source.

Test systems include HT29 colon; SNB-75 CNS; SNB-19 CNS; U251 CNS; PC-3 prostate; SK-MEL-5 melanoma; UACC-62 melanoma; LOX IMVI melanoma; SK-MEL-28 melanoma; SK-MEL-2 melanoma.
Assay in all cases: NCI-60 one-dose screen, 48 h (100 = growth as untreated, 0 = no growth, -100 = all killed)
Common to all, as to settings: 10 µM unless noted

Regarding `OC1CCN(CCCOc2c3ccc(Cl)cc3nc3c2oc2ccccc23)CC1`, the growth in the assay on HT29 colon was -44.3% (active); with SNB-75 CNS, -19.1% (active); with SNB-19 CNS it was 6.3% (active); in the assay with U251 CNS it was -43.3% (active); in the assay on PC-3 prostate, -4.93% (active); in the assay with SK-MEL-5 melanoma, -97.8% (active). Besides, the growth was -69.7% (active) in the assay on UACC-62 melanoma, -85.8% (active) in the assay with LOX IMVI melanoma, -78.6% (active) in the assay with SK-MEL-28 melanoma and -86.3% (active) in the assay with SK-MEL-2 melanoma.
As to `O=C(CSc1nc2sc3c(c2c(=O)n1-c1ccc(Cl)cc1)CCCC3)NNC(=O)Nc1ccc(Cl)c(C(F)(F)F)c1`, the growth in the assay with HT29 colon was 6.06% (active); with SNB-75 CNS, 42.1%; with SNB-19 CNS it was 50.4%; with U251 CNS it was 4.22% (active); in the assay with PC-3 prostate it was -2.4% (active); in the assay on SK-MEL-5 melanoma, 34.7%. Also, the growth in the assay with UACC-62 melanoma was 37.1%; in the assay with LOX IMVI melanoma, 1.34% (active); in the assay on SK-MEL-28 melanoma, 53.7%; in the assay on SK-MEL-2 melanoma it was -9.26% (active).
Turning to `Fc1ccc(-c2cc3nc(C(Cl)Cl)nc(-c4ccccc4)n3n2)cc1`, the growth in the assay on HT29 colon was -41.4% (active); in the assay with SNB-75 CNS, -30% (active); in the assay with SNB-19 CNS, -6.52% (active); in the assay on U251 CNS it was -58.2% (active); in the assay on PC-3 prostate, -24.5% (active); with SK-MEL-5 melanoma it was 75.2%. Also, the growth was 36.2% in the assay on UACC-62 melanoma, 86.9% in the assay with LOX IMVI melanoma, -7.7% (active) in the assay on SK-MEL-28 melanoma and 53.5% in the assay with SK-MEL-2 melanoma.
With `O=C(NNc1nc2cc(F)ccc2n2c(CN3CC4(COC4)C3)ccc12)c1cnccn1`, the growth in the assay with HT29 colon was 28.6%; with SNB-75 CNS, 63.1%; in the assay with SNB-19 CNS, 29.4%; in the assay with U251 CNS, 11.6%; in the assay with PC-3 prostate, 38.9%; in the assay on SK-MEL-5 melanoma, -20.3% (active). Besides, the growth is 5.57% (active) with UACC-62 melanoma, 19.1% in the assay with LOX IMVI melanoma, 20.6% in the assay on SK-MEL-28 melanoma and 49.7% in the assay with SK-MEL-2 melanoma.
On to `COc1cc(OC)c(C2SCC(=O)N2Nc2ncnc3ccccc23)cc1OC` (stereo not given), for which the growth in the assay on HT29 colon was 113%; in the assay on SNB-75 CNS it was 101%; in the assay with SNB-19 CNS, 99.4%; in the assay with U251 CNS it was 105%; with PC-3 prostate, 107%; in the assay on SK-MEL-5 melanoma, 102%. Besides, the growth in the assay on UACC-62 melanoma is 97.6%; with LOX IMVI melanoma, 117%; in the assay with SK-MEL-28 melanoma, 104%; with SK-MEL-2 melanoma it was 123%.
Regarding `NS(=O)(=O)c1ccc(Nc2nc(SCC(=O)c3ccc(Cl)cc3)nc3ccccc23)cc1`, the growth in the assay with HT29 colon is 105%; with SNB-75 CNS it was 75.3%; in the assay with SNB-19 CNS it was 97.8%; with U251 CNS, 95.2%; with PC-3 prostate, 89.9%; in the assay on SK-MEL-5 melanoma it was 95.3%. In addition, the growth in the assay with UACC-62 melanoma was 79.4%; in the assay with LOX IMVI melanoma, 99.5%; in the assay on SK-MEL-28 melanoma, 100%; in the assay with SK-MEL-2 melanoma it was 100%.
As to `Clc1ccc2oc3c(NCCCn4ccnc4)c4ccccc4nc3c2c1`, the growth with HT29 colon is -35.2% (active); in the assay with SNB-75 CNS it was 42.1%; in the assay with SNB-19 CNS it was 51%; in the assay with U251 CNS it was 11.6%; in the assay on PC-3 prostate, 55.4%; in the assay on SK-MEL-5 melanoma it was 78%. For the same molecule, the growth is 45.2% in the assay on UACC-62 melanoma, -72.1% (active) in the assay on LOX IMVI melanoma, 59% with SK-MEL-28 melanoma and 110% in the assay on SK-MEL-2 melanoma.
As for `N[C@@H](Cc1cn(-c2ccnc3ccccc23)nn1)C(=O)O`, the growth in the assay with HT29 colon is 102%; in the assay on SNB-75 CNS, 98.5%; with SNB-19 CNS it was 88.7%; in the assay with U251 CNS, 101%; with PC-3 prostate, 96.2%; in the assay on SK-MEL-5 melanoma, 103%. In addition, the growth in the assay on UACC-62 melanoma is 95.4%; in the assay with LOX IMVI melanoma, 102%; in the assay on SK-MEL-28 melanoma it was 97%; in the assay with SK-MEL-2 melanoma it was 124%.
As for `O=C1Nc2ccccc2Oc2ccc(S(=O)(=O)CC3CO3)cc21` (stereo not given), the growth is 58.8% in the assay with HT29 colon; 90.6% in the assay on SNB-75 CNS; 96.9% in the assay with SNB-19 CNS; 77.6% in the assay with U251 CNS; 62.3% in the assay with PC-3 prostate; 90% in the assay with SK-MEL-5 melanoma. The growth in the assay with UACC-62 melanoma was 67.6%; with LOX IMVI melanoma, 29.5%; in the assay with SK-MEL-28 melanoma, 64.1%; with SK-MEL-2 melanoma it was 85.5%.
Take `N#Cc1nc(-c2ccccc2)oc1S(=O)(=O)N1CCCCC1`: the growth in the assay with HT29 colon was 2.86% (active); in the assay on SNB-75 CNS it was 94.8%; with SNB-19 CNS, 95.8%; in the assay with U251 CNS, 94.5%; in the assay on PC-3 prostate it was 88.1%; with SK-MEL-5 melanoma, 93.7%. The growth was 96.4% in the assay with UACC-62 melanoma, -82.5% (active) in the assay with LOX IMVI melanoma, 85.1% with SK-MEL-28 melanoma and 97.9% in the assay on SK-MEL-2 melanoma.
On to `Cc1ccccc1NC(=O)/C=C/c1ccc(OCCOc2ccc3c(C)cc(=O)oc3c2)cc1`, for which the growth with HT29 colon is 96.7%; with SNB-75 CNS it was 84.1%; in the assay on SNB-19 CNS, 86.4%; in the assay with U251 CNS, 85.8%; in the assay on PC-3 prostate it was 95.8%; in the assay on SK-MEL-5 melanoma it was 92.6%. In addition, the growth was 91.6% in the assay on UACC-62 melanoma, 88.5% in the assay on LOX IMVI melanoma, 90.9% in the assay on SK-MEL-28 melanoma and 103% with SK-MEL-2 melanoma.
With `CCCC(=O)NC(c1ccc2c(c1)OC(F)(F)O2)c1cc(C)c2cccnc2c1O` (stereo not given), the growth in the assay with HT29 colon was 32.3%; with SNB-75 CNS, 40.4%; with SNB-19 CNS it was 22.5%; with U251 CNS, 14.8%; with PC-3 prostate, 36.6%; in the assay on SK-MEL-5 melanoma it was -31.2% (active). The growth was -16.7% (active) in the assay on UACC-62 melanoma, 21.1% with LOX IMVI melanoma, 17.1% with SK-MEL-28 melanoma and 40.2% in the assay with SK-MEL-2 melanoma.
For the molecule `Fc1ccc(-c2nc(C(Cl)Cl)nc3cc(-c4ccccc4)nn23)cc1`, the growth was -9.69% (active) with HT29 colon; -14.7% (active) with SNB-75 CNS; 3.82% (active) with SNB-19 CNS; -53.6% (active) in the assay with U251 CNS; 31% in the assay on PC-3 prostate; 57% with SK-MEL-5 melanoma. In addition, the growth in the assay on UACC-62 melanoma was 40.6%; in the assay on LOX IMVI melanoma, 32.4%; with SK-MEL-28 melanoma, -13.8% (active); in the assay on SK-MEL-2 melanoma, 115%.
